# Screening data as filed in PubChem BioAssay.
# IL1B secr inh = inflammasome signaling inhibition, IL-1 beta readout | 4.7% of 360,000 active | activity change, % at 57.5 µM | THP-1 LPS/ATP IL-1B secretion, AlphaLISA, 16 h; stronger effect = lower value | AID 743279; in the data active means activity change below about -50%; inconclusive means mostly about -30% to -49%
#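 THP-1 cells pretreated 1 hr with compounds (up to 57.5 uM final), then stimulated with LPS (250 ng/mL final) plus ATP (1.25 mM final); secreted IL-1B measured by AlphaLISA after 16 hr, decreased signal indicating inhibition.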
# TDP1 cell noCPT = qHTS for Inhibitors of human tyrosyl-DNA phosphodiesterase 1 (TDP1): qHTS in cells in absence of CPT; DT40 Tdp1-/- hTDP1 cells, no CPT, ATP luminescence, 48 h; Potency, µM (top dose mostly 46.2 µM), most hits filed as inhibitors; 15% of 420,000 active; further: nearly all actives have a fitted effect of over 55% in size
#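 Cells were dispensed at 400 per well, compounds added by pin tool, plates incubated ≥48 hr at 37 °C, then CellTiter-Glo added for 30 min at room temperature before luminescence reading. Line: DT40 Tdp1-/- complemented with hTDP1; camptothecin omitted.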
# HT1080-NT tox = kills 2HG-producing HT-1080-NT fibrosarcoma cells; HT-1080-NT fibrosarcoma viability, CellTiter-Glo ATP luminescence, 48 h; 1.6% of 360,000 active; AID 686970; Potency, µM (titrated, usually from 46.1 µM), hits mostly cytotoxic;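 further: NT is the 2HG producing partner of a matched IDH1 knockdown line; nearly all actives have a fitted effect of over 55% in size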
#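 Luminescent CellTiter-Glo readout after 48 hours of compound exposure at 37 degrees C defined viability of HT-1080-NT cells. Activity was normalized to DMSO wells and cell-free media wells; concentration-response curves were fitted and assigned curve classes.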
# TDP1 cell CPT = DT40-hTDP1 cell growth loss with CPT | Potency, µM (series often up to 46.2 µM), hits mostly inhibitors | AID 686979 | 12% of 420,000 active | chicken DT40 Tdp1-/-;hTDP1 cells + 20 nM CPT, ATP luminescence, 48 h; further: nearly all actives have a fitted effect of over 55% in size
#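 Chicken DT40 Tdp1-/- cells complemented with human TDP1, 400 cells/well, exposed to compounds plus 20 nM camptothecin for at least 48 h at 37 C; viability read as ATP content by CellTiter-Glo luminescence.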
# 12-LOX inh = inhibitors of human 12S-lipoxygenase ALOX12 | P18054 | purified 12hLO, xylenol orange hydroperoxide absorbance | Potency, µM (series often up to 108 µM), usual class: inhibitors | 1.1% of 580,000 active | AID 1671190
# Target sequence (P18054 whole entry, looked up): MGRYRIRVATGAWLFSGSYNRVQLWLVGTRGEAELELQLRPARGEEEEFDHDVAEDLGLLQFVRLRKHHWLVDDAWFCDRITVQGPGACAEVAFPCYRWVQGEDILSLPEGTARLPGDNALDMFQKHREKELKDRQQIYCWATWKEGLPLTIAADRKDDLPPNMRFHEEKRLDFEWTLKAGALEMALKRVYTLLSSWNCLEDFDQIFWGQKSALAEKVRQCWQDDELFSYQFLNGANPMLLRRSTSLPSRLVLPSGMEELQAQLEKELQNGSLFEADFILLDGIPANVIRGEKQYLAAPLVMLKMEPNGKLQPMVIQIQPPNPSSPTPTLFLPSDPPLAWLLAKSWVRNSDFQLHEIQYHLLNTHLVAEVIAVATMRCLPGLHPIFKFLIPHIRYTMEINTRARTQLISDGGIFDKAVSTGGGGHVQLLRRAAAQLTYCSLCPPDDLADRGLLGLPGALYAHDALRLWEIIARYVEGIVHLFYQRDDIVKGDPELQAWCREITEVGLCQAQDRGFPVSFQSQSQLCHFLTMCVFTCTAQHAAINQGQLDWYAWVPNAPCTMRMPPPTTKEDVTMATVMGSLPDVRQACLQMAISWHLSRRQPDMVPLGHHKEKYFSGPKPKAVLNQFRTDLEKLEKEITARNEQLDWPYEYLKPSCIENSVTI
#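 Purified human 12hLO at 150 nM in 25 mM Hepes, 0.01% Triton X-100, pH 7.0, preincubated 15 min at room temperature with compound. Reaction started with 40 uM arachidonic acid, 30 min at room temperature. Hydroperoxide measured by Fe-xylenol orange, 573/405 nm absorbance ratio.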
# HT1080 IDH1KD tx = kills HT-1080 cells with IDH1 knockdown | 2% of 360,000 active | AID 686971 | HT-1080 IDH1 knockdown viability, ATP luminescence, 48 h | Potency, µM (series often up to 46.1 µM), usual class: cytotoxic
#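 In this qHTS, HT-1080 cells depleted of IDH1 are exposed for 48 h at 37 °C to compound titrations. Toxicity is scored from CellTiter-Glo luminescence, with DMSO as full viability and medium alone as none.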
# Numbers stand for hits; - = inactive; ? = inconclusive; . = not tested or not shown. This excerpt belongs to a sample that is enriched for hits. Unless noted, the call rests on the fitted dose curve; in most records, active means well fitted curve in the direction sought with a large enough effect; inconclusive means small, poorly fitted or top-dose-only effect, or another doubt; inactive means no such curve, though single readings can be large; an effect the other way counts as inactive or inconclusive.
SMILES,IL1B secr inh,TDP1 cell noCPT,HT1080-NT tox,TDP1 cell CPT,12-LOX inh,HT1080 IDH1KD tx
CCc1noc([C@@H]2CC(F)(F)CN2C(=O)CCc2c(C)noc2C)n1,.,.,.,.,-,.
Cc1ccc(S(=O)(=O)N2CCN(C(=O)c3ccccc3OCc3c(C)noc3C)CC2)cc1,-,?,-,18µM,-,-
O=C(C1CCCN(S(=O)(=O)c2ccccc2)C1)N1CCCc2ccccc21 (stereo unspecified),-,18µM,-,?,-,-
COc1ccc(OC)c(CCNC(=O)c2c(C)oc3ncn(CC(C)C)c(=O)c23)c1,.,18.4µM,.,?,-,.
CC1CCN(C(=O)C2CCCN(c3ncnc4c3nc3n4CCCCC3)C2)CC1 (stereo unspecified),-,?,-,?,-,-
O=C(N/N=C/c1cc([N+](=O)[O-])ccc1O)c1ccc(COc2ccc3c(c2)CCC3)o1,-,3.3µM,?,2.6µM,?,?
COc1cccc(OC)c1C(=O)Nc1ccc(C(=O)c2ccncc2)cc1,-,?,-,13µM,-,-
N#C/C(=C/c1cn(-c2ccccc2)nc1-c1cccc(S(=O)(=O)N2CCCC2)c1)C(=O)NCc1ccco1,-,12µM,-,13µM,?,-
Brc1ccc(-c2noc(C34CC5CC(CC(C5)C3)C4)n2)cc1,.,.,.,.,-,.
COc1ccc(-c2noc([C@@H]3CCCN3C(=O)c3cc4ccccc4[nH]3)n2)cc1OC,.,.,.,.,-,.
O=C1OCC2=C1C(c1ccccc1)NC(=O)N2CC(=O)N1CCOCC1 (stereo unspecified),.,.,.,.,-,.
N#Cc1ccc(CSc2nnc(-c3c[nH]c4ccccc34)n2-c2ccccc2)cc1,-67,23µM,-,?,-,?
O=C1CCCCC(C(=O)NCCc2ccncc2)N1 (stereo unspecified),.,.,.,.,-,.
COc1cc(NC(=O)c2cc3c(Cl)nc4ccccc4c3s2)cc(OC)c1OC,-,8.2µM,-,10µM,-,-
Cc1[nH]c2ccccc2c1/C=N/Nc1nc2ccccc2[nH]1,-105,?,18µM,?,?,18µM
COCCc1noc(CC2CCOC3(CCN(C(=O)CCC4CCCC4)CC3)C2)n1 (stereo unspecified),.,.,.,.,-,.
CCn1nc(-c2ccc(C)c(S(=O)(=O)NCc3ccc(C)cc3)c2)c2c(c1=O)CCCC2,.,.,.,.,-,.
CC1Oc2ccc(-c3csc(NC(=O)c4cccs4)n3)cc2NC1=O (stereo unspecified),.,.,.,.,-,.
Cc1ccc(S(=O)(=O)N(C)c2ccc(OCC(=O)Nc3nc(-c4ccccc4)cs3)cc2)cc1,-,13µM,-,16.4µM,-,-
Cc1noc(C)c1CCC(=O)N1CC[C@@H](NC(=O)c2cnccn2)[C@H](O)C1,.,.,.,.,-,.
COc1ccc(C(CNCC(O)COc2c(C)ccc(C)c2C)N(C)C)cc1 (stereo unspecified),-,12µM,-,26µM,?,-
COc1ccccc1NC(=S)NNC(=O)c1ccccc1Br,-,13µM,-,16µM,-,-
CN1CCN(c2ccccc2NC(=O)c2ccc(-c3cccc([N+](=O)[O-])c3)o2)CC1,-,15µM,-,?,-,-
COc1cccc(/C=N/NC(=O)c2ccccc2N(Cc2ccccc2)S(=O)(=O)c2ccccc2)c1OC,-,18µM,-,23µM,-,-
CCSc1nc(-c2cccs2)nc2ccccc12,-,18.4µM,-,14.6µM,-,-
CCC(C)N(C(=O)CSc1nc(C)c(C)c(C)c1C#N)C1CCS(=O)(=O)C1 (stereo unspecified),-,20.6µM,-,-,-,-
COc1ccc(CCNC(=O)C(NC(=O)OCc2ccccc2)C(C)C)cc1OC (stereo unspecified),-,-,-,-,-,-
COc1cc(/C=C2/C(=N)N3C=CSC3=NC2=O)ccc1OCCCOc1c(C)cccc1C,-,?,-,-,-,-
Cc1cc(C(=O)Nc2cc(C(F)(F)F)ccc2N2CCOCC2)no1,-,-,-,-,-,-
CCOc1ccc(C(=O)Nc2ccc(-n3nncc3-c3ccc(OC)cc3)cc2)cc1,.,?,.,?,-,.
